From PubChem BioAssay (NCATS)
Records with an inconclusive call do not appear. Entries that show only a call come without a potency. Active and inactive are the calls of the source. Calls follow the shape of the dose curve; as a rule, active = well fitted curve in the direction sought with a large enough effect; inconclusive = small, poorly fitted or top-dose-only effect, or another doubt; inactive = no such curve, though single readings can be large; an effect the other way counts as inactive or inconclusive.

What was measured:
[1] = biological target: Phospholipid hydroperoxide glutathione peroxidase GPX4 (Homo sapiens) (UniProt P36969); test: Primary qHTS Assay for Inhibitors of Recombinant Selenoprotein Glutathione Peroxidase 4 (GPX4) (AID 1845192); also: series mostly up to about 50 µM; nearly all actives have a fitted effect of over 65% in size
Summary of the method: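 NADPH consumption followed by fluorescence at 340/450 nm, t=0 and after 15 min at room temperature. Reaction started with cumene hydroperoxide (0.5 mM final) after 30 min compound–GPX4 preincubation; final 200 nM GPX4, 100 nM GR, 1 mM GSH, 0.5 mM NADPH.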

[2] = biological target: Rap guanine nucleotide exchange factor 3 (Homo sapiens) (UniProt O95398); test: Confirmatory qHTS for antagonist of cAMP-regulated guanine nucleotide exchange factor 3 (EPAC1) (AID 1645880); also: nearly all actives have a fitted effect of over 55% in size
Summary of the method: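 Released BODIPY-GDP fluoresces less than Rap1-bound BODIPY-GDP; the signal is followed at 480/540 nm at 5-min intervals over 30 min, after 5 min at room temperature. Reactions contain 100 nM EPAC1, 250 nM RAP1B-BODIPY-GDP and 50 uM GDP; results are normalized to ATA and DMSO.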

[3] = biological target: Rap guanine nucleotide exchange factor 3 (Homo sapiens) (UniProt O95398); test: Confirmatory qHTS for agonist of cAMP-regulated guanine nucleotide exchange factor 3 (EPAC1) (AID 1645881);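 also: EPAC1 catalysed release of BODIPY-GDP from Rap1B seen as fluorescence loss; nearly all actives have a fitted effect of over 75% in size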
[4] = biological target: Rap guanine nucleotide exchange factor 4 (Homo sapiens) (UniProt Q8WZA2); test: Confirmatory qHTS for agonist of cAMP-regulated guanine nucleotide exchange factor 4 (EPAC2) (AID 1645884);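 also: nucleotide exchange releases bodipy-GDP from Rap1 and this lowers its fluorescence; nearly all actives have a fitted effect of over 65% in size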
[5] = biological target: Rap guanine nucleotide exchange factor 4 (Homo sapiens) (UniProt Q8WZA2); test: Confirmatory qHTS for antagonist of cAMP-regulated guanine nucleotide exchange factor 4 (EPAC2) (AID 1645885); also: nearly all actives have a fitted effect of over 25% in size

Rap guanine nucleotide exchange factor 4 (Homo sapiens), sequence (Q8WZA2 whole entry, looked up): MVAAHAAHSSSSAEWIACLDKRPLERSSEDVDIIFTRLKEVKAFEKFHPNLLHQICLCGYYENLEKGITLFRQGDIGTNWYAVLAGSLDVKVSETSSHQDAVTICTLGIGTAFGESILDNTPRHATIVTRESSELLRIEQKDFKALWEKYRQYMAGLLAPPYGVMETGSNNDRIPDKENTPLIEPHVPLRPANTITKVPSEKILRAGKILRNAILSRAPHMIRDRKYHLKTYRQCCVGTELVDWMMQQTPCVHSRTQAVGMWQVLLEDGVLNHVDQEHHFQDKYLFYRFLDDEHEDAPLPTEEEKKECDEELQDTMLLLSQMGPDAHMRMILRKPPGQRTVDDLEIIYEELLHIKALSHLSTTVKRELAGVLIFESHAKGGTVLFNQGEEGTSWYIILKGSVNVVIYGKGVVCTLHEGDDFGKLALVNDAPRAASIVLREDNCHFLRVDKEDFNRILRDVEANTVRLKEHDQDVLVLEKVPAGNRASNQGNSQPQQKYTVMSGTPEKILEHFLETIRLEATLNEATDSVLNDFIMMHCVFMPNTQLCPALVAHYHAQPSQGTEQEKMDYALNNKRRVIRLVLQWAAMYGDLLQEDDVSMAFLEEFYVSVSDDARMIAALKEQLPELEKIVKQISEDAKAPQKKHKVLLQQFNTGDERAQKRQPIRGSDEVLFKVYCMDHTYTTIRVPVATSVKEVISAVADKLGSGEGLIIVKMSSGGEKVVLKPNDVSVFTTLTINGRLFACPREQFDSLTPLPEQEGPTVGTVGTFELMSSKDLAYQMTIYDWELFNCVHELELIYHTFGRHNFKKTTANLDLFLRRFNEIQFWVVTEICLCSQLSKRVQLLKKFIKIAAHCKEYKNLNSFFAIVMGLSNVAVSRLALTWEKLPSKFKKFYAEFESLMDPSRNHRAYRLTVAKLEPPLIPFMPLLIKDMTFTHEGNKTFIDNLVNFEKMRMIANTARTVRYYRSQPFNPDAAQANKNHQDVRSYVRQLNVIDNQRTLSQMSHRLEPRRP
Rap guanine nucleotide exchange factor 3 (Homo sapiens), sequence (O95398 whole entry, looked up): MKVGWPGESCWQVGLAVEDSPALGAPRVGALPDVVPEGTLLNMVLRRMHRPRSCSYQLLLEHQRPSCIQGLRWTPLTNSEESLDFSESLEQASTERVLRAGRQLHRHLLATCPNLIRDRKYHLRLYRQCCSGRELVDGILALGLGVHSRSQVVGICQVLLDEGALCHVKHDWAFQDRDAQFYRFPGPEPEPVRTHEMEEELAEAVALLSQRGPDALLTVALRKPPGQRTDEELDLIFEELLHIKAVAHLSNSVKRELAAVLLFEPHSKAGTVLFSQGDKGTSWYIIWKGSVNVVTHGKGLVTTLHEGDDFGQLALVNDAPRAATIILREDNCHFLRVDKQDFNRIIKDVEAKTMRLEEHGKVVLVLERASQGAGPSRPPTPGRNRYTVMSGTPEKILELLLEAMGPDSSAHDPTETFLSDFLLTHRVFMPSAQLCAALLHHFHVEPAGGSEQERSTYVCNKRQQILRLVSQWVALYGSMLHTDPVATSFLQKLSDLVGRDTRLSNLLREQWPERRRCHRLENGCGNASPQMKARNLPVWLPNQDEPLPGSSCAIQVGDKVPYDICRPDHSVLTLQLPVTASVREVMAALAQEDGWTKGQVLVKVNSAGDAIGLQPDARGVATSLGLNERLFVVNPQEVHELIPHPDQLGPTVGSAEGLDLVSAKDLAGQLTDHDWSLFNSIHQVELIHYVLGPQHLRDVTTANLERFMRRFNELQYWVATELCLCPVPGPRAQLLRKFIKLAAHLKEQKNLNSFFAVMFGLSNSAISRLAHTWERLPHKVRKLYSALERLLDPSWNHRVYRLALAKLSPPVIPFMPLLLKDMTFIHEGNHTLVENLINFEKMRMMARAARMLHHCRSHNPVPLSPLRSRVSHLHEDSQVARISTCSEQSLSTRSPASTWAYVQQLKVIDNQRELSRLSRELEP
Phospholipid hydroperoxide glutathione peroxidase GPX4 (Homo sapiens), sequence (P36969 whole entry, looked up): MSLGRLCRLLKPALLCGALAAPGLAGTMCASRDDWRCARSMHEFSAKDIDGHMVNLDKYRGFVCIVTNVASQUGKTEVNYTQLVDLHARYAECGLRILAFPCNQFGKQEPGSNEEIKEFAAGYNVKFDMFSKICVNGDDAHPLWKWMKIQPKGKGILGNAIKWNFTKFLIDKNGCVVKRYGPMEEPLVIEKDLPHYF

Row | SMILES | Potency [1] | Potency [2] | Potency [3] | Potency [4] | Potency [5]
1 | CNC(=O)CCc1cc(-c2ccc(-c3ccc(C(F)(F)F)cc3)cc2)n(-c2ccc(N3CCNCC3)cc2)n1 | inactive |  |  |  | 
2 | CCCCCCc1ccc(N2C[C@H](Cc3ccccc3)[C@@H](CC(=O)Nc3ccccc3)C2=O)cc1 |  | inactive | inactive | inactive | inactive
